Source: PubChem BioAssay (National Center for Advancing Translational Sciences (NCATS))
FEN1 inh-1: qHTS Assay for the Inhibitors of Human Flap endonuclease 1 (FEN1). Recombinant FEN1 flap cleavage, fluorescence, 15 min. P39748. Potency, µM (top dose mostly 114 µM), for inactives: at the highest dose activity change, negative = inhibition, hits mostly inhibitors. hit rate 0.35% among 390,000; further: on the % scale 0 is the no-effect control and ±100 the full control effect; nearly all actives have a fitted effect of over 65% in size
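With each library titrated from low to high concentration, compounds met 10 nM FEN1 for 15 min at room temperature before 50 nM substrate was added; readings at 0 and 15 min fed four-parameter Hill curve fits.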
Pol iota inh: qHTS for Inhibitors of Polymerase Iota. Pol iota fluorescent replication assay, 10 min. Potency, µM (doses to about 115 µM), for the others: at the highest dose activity, negative = inhibition, actives largely listed as inhibitors. hit rate 1% among 390,000
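Pol iota at 10 nM preincubated 15 min with compounds at room temperature; reaction started with fluorescent substrate, 50 nM final. Fluorescence read kinetically at 0 and 10 min; buffer-only wells as negative control.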
Pol kappa inh: qHTS for Inhibitors of Polymerase Kappa. Potency, µM (titrated, usually from 107 µM), for the others: top-dose activity, negative = inhibition, most hits filed as inhibitors. DNA polymerase kappa (Homo sapiens), Q9UBT6. hit rate 0.53% among 400,000. AID 588579, 2011. purified Pol kappa, fluorescent DNA synthesis assay, 10 min; further: on the % scale 0 is the no-effect control and ±100 the full control effect
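Activity was followed as the change in fluorescence between reads at 0 and 10 min after starting the reaction with 50 nM substrate. Beforehand, 10 nM polymerase had been preincubated with compound for 15 min at room temperature.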
POLH inh: qHTS for Inhibitors of Polymerase Eta. Potency, µM (highest dose often 114 µM), for the others: at the top dose activity change, negative = inhibition, most hits filed as inhibitors. recombinant Pol eta, fluorescent DNA replication assay. hit rate 1.2% among 390,000. DNA polymerase eta (Homo sapiens), Q9Y253; further: on the % scale 0 is the no-effect control and ±100 the full control effect
Target sequence (Q9Y253 whole entry, looked up): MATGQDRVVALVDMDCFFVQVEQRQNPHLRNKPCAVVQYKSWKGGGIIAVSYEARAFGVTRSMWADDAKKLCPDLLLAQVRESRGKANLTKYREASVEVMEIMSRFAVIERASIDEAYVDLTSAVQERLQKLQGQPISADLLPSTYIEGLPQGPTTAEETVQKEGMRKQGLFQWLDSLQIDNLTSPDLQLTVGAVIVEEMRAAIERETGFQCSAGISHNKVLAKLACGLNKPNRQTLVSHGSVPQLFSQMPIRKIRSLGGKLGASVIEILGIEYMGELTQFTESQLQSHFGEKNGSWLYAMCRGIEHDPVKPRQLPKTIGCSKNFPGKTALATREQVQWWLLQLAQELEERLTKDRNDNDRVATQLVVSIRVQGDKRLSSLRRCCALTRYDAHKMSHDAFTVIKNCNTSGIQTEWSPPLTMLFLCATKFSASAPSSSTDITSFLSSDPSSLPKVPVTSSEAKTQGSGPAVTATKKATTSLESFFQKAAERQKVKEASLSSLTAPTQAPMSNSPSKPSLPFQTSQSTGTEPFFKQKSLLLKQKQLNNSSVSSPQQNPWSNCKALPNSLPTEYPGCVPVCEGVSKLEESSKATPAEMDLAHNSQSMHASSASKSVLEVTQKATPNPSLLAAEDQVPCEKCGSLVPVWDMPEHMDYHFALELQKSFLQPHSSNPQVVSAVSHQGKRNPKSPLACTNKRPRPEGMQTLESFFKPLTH
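Pol eta at 10 nM preincubated with compounds 15 min at room temperature; reaction started with fluorescent substrate (50 nM final) and read kinetically at 0 and 10 min.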
Pol beta inh: qHTS Assay for Inhibitors of DNA Polymerase Beta; P06746; Pol beta primer extension/strand displacement, fluorescence kinetic; Potency, µM (top dose mostly 114 µM), for the others: at the top dose activity change, negative = inhibition, usual class: inhibitors; hit rate 1.3% among 340,000; AID 485314, 2010; further: on the % scale 0 is the no-effect control and ±100 the full control effect
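Pol beta (10 nM) and compounds were preincubated 15 min at room temperature, then 50 nM substrate (final) started primer extension/strand displacement. Reads were taken at 0 and 10 min; concentration-response data were fitted to a four-parameter Hill equation.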
WRN helicase inh: qHTS for Inhibitors of WRN Helicase | WRN helicase unwinding, fluorescent forked duplex, kinetic | hit rate 0.46% among 360,000 | Potency, µM (doses to about 114 µM), for the others: top-dose activity change, negative = inhibition, hits mostly inhibitors | Bifunctional 3'-5' exonuclease/ATP-dependent helicase WRN (Homo sapiens), Q14191; further: on the % scale 0 is the no-effect control and ±100 the full control effect; nearly all actives have a fitted effect of over 55% in size
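Enzyme (20 nM final) and test compound sit together 15 min at room temperature before substrate addition. Substrate is a single-forked duplex oligonucleotide (100 nM) labelled with fluorophore and quencher, with 2 mM ATP; helicase unwinding raises red fluorescence, read kinetically.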
FEN1 inh-2: qHTS Assay for the Inhibitors of FEN1: Confirmatory Assay for Cherry-picked Compounds; shares compounds with FEN1 inh-1; FEN1 flap cleavage, TAMRA/BHQ2 fluorogenic DNA substrate; Potency, µM, usual class: inhibitors; hit rate 79% among 880; AID 720498, 2013; further: nearly all actives have a fitted effect of over 60% in size
Starred values were filed as active, the others as inactive; [ ] = dose if it differs, or a comment. Compounds with a hit are over-represented: about 2.4% of the library has one in this group of screens. The call rests on the fitted dose curve; in most records, active means well fitted curve in the direction sought with a large enough effect; inconclusive means small, poorly fitted or top-dose-only effect, or another doubt; inactive means no such curve, though single readings can be large; an effect the other way counts as inactive or inconclusive. Potency means the concentration at half of the fitted maximal effect.

For Cc1c2ccncc2cc2c1[nH]c1ccccc12 the results were FEN1 inh-1 17.8µM*, Pol iota inh inconclusive, Pol kappa inh -34.9%, POLH inh -21.4%, WRN helicase inh 1.3%[11.6 µM] and FEN1 inh-2 16.9*.
Screening CCc1c2c(nc3ccc(OC)cc13)-c1nc3ccccc3c(=O)n1C2 returned FEN1 inh-1 -3.0%, Pol iota inh -13.2% and Pol kappa inh -25.3%.
`CC[n+]1c(/C=C/c2ccc(OC)c(OC)c2)ccc2ccccc21` gave FEN1 inh-1 -18.1%, Pol iota inh -0.7%, Pol kappa inh -8.8%, POLH inh -1.9%, Pol beta inh inconclusive and WRN helicase inh -2.0%.
For N[C@@H](Cn1ccc(=O)c(O)c1)C(=O)O the results were Pol kappa inh -6.5%[60.1 µM].
COC(=O)C[C@H](NC(=O)[C@H](C)NC(=O)[C@@H](NC(=O)OCc1ccccc1)C(C)C)C(=O)CF was read as Pol kappa inh 5.4%[19.4 µM].
COC(=O)c1cc2c(-c3ccccc3)c(C)c3ccccn3c-2c1C(=O)OC was read as FEN1 inh-1 inconclusive, Pol iota inh -17.3%, Pol kappa inh inconclusive, POLH inh inconclusive, Pol beta inh 13.1%, WRN helicase inh inconclusive and FEN1 inh-2 84.9*.
`COc1ccc(CNc2nc(N)nc3nc[nH]c23)cc1` gave FEN1 inh-1 -10.9%, Pol iota inh 15.7% and Pol kappa inh -9.3%.
Screening Cc1cccc(NC(=O)COC(=O)c2ccc([N+](=O)[O-])o2)c1C returned FEN1 inh-1 inconclusive, Pol iota inh 11.0%, Pol kappa inh -25.4%, POLH inh -0.9%, Pol beta inh -2.7%, WRN helicase inh -0.6% and FEN1 inh-2 21.3*.
CC(=O)Cn1nnc2sc3c(c2c1=O)CCC(C(C)(C)C)C3 (stereo unspecified) was read as FEN1 inh-1 -16.4%, Pol iota inh 64.6%, Pol kappa inh -18.2%, POLH inh -9.8%, Pol beta inh 14.7% and WRN helicase inh 1.9%.
COc1ccc2cc(CNCCOCCOCCNCc3ccc4cc(OC)ccc4c3)ccc2c1 was read as FEN1 inh-1 39.8µM*, Pol iota inh 8.0%, Pol kappa inh -17.5%, POLH inh -29.2%, WRN helicase inh inconclusive and FEN1 inh-2 37.9*.
`CC(C)C[C@H](NC(=O)CNC(=O)[C@H](C)NC(=O)[C@H](CC(C)C)NC(=O)[C@H](CCCNC(=N)N)NC(=O)[C@H](Cc1cnc[nH]1)NC(=O)[C@@H](NC(=O)[C@@H](NC(=O)[C@@H]1CSSC[C@H](NC(=O)[C@@H](N)CO)C(=O)N[C@@H](CC(N)=O)C(=O)N[C@@H]([C@@H](C)O)C(=O)N[C@@H](C)C(=O)N[C@@H]([C@@H](C)O)C(=O)N1)C(C)C)[C@@H](C)O)C(=O)N[C@@H](CC(C)C)C(=O)N[C@@H](CO)C(=O)N[C@@H](CCCNC(=N)N)C(=O)N[C@@H](CO)C(=O)NCC(=O)NCC(=O)N[C@H](C(=O)N[C@H](C(=O)N[C@@H](CCCCN)C(=O)N[C@@H](CC(=O)O)C(=O)N[C@@H](CC(N)=O)C(=O)N[C@@H](Cc1ccccc1)C(=O)N[C@H](C(=O)N1CCC[C@H]1C(=O)N[C@H](C(=O)N[C@@H](CC(N)=O)C(=O)N[C@H](C(=O)NCC(=O)N[C@@H](CO)C(=O)N[C@@H](CCCCN)C(=O)N[C@@H](C)C(=O)N[C@@H](Cc1ccccc1)C(N)=O)C(C)C)[C@@H](C)O)C(C)C)C(C)C)C(C)C` gave Pol kappa inh -4.2%[60.1 µM].
Screening Cc1cc(C)nc(NC(=O)CSc2nn(-c3ccccc3)c(=S)s2)n1 returned FEN1 inh-1 inconclusive, Pol iota inh inconclusive, Pol kappa inh 0.7%, POLH inh 10.5%, Pol beta inh 39.8µM*, WRN helicase inh inconclusive and FEN1 inh-2 inconclusive.
For O=C(CN(Cc1ccco1)C(=O)CNS(=O)(=O)c1ccc(Cl)cc1)NCc1ccco1 the results were FEN1 inh-1 2.2%, Pol iota inh -5.3%, Pol kappa inh 2.3%, POLH inh -16.2%, Pol beta inh 44.1% and WRN helicase inh -2.6%[57.1 µM].
Screening CC1CCCC(NC(=O)COC(=O)c2ccc([N+](=O)[O-])s2)C1C (stereo unspecified) returned FEN1 inh-1 -23.8%, Pol iota inh 89.1µM*, Pol kappa inh -18.7%, POLH inh inconclusive, WRN helicase inh -8.4% and FEN1 inh-2 6.01*.
For NC(=O)N=Nc1c2[nH]c3ccccc3nc-2c2ccccc12 the results were FEN1 inh-1 10µM*, Pol iota inh inconclusive, Pol kappa inh -9.9%, POLH inh inconclusive, Pol beta inh -51.0%, WRN helicase inh -10.8%[11.6 µM] and FEN1 inh-2 3.38*.
Screening OC1CCCN(Cc2ccc3ccc4cccc5ccc2c3c45)C1 (stereo unspecified) returned FEN1 inh-1 56.2µM*, Pol iota inh inconclusive, Pol kappa inh -13.9%, POLH inh -10.6%, Pol beta inh 39.8µM*, WRN helicase inh 21.1%[57.1 µM] and FEN1 inh-2 42.6*.
`C(=Nc1ccc2ccccc2n1)c1cccnc1` gave FEN1 inh-1 9.9%, Pol iota inh 19.6% and Pol kappa inh -23.9%.
`CCCCCCCCCCCCCCCCCCN(CCCCCCCCCCCCCCCCCC)c1ccc(/C=C/c2ccc(C=O)cc2)cc1` gave FEN1 inh-1 -3.7%, Pol iota inh 21.0% and Pol kappa inh -19.8%.
Screening COc1ccc(CC(=O)NO)cc1OC returned FEN1 inh-1 18.3%, Pol iota inh 13.1% and Pol kappa inh 9.0%.
`O=C(O)CS(=O)(=O)c1ccc(Oc2ccc(S(=O)(=O)CC(=O)O)cc2)cc1` gave FEN1 inh-1 2.9%, Pol iota inh 58.6%, Pol kappa inh -15.0%, POLH inh -17.4%, Pol beta inh -37.2% and WRN helicase inh 6.5%.
CCOc1cc(CNc2ccc3c(c2)CCC3)ccc1O was read as FEN1 inh-1 -0.4%, Pol iota inh inconclusive, Pol kappa inh -4.2%, POLH inh 4.8%, Pol beta inh 9.2% and WRN helicase inh -3.9%.
`CCN(CC)c1ccc(/C=C/c2cccc[n+]2C)c(OC)c1` gave FEN1 inh-1 inconclusive, Pol iota inh 43.3%, Pol kappa inh -33.5%, POLH inh -27.1%, Pol beta inh 50.1µM*, WRN helicase inh 79.4µM* and FEN1 inh-2 26.9*.
`CN1C=C/C(=C\c2cc[n+](C)c3ccccc23)c2ccccc21` gave FEN1 inh-1 28.2µM*, Pol iota inh 11.5%, Pol kappa inh 1.2%, POLH inh -30.0%, Pol beta inh inconclusive, WRN helicase inh 39.8µM* and FEN1 inh-2 8.49*.
